# Measurements: ChEMBL document CHEMBL1961873, “Compounds: GSK PKIS; Assays: Nanosyn kinase panel” (2012)
# What was measured:
# [1] = target: Protein kinase C gamma type (Homo sapiens) (UniProt P05129); conditions: at 1 µM;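 further: each value is an averaged percent inhibition of the enzyme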
# [2] = target: T1, Protein kinase C iota type (Homo sapiens) (UniProt P41743); conditions: at 0.1 µM
# T1 sequence (whole entry): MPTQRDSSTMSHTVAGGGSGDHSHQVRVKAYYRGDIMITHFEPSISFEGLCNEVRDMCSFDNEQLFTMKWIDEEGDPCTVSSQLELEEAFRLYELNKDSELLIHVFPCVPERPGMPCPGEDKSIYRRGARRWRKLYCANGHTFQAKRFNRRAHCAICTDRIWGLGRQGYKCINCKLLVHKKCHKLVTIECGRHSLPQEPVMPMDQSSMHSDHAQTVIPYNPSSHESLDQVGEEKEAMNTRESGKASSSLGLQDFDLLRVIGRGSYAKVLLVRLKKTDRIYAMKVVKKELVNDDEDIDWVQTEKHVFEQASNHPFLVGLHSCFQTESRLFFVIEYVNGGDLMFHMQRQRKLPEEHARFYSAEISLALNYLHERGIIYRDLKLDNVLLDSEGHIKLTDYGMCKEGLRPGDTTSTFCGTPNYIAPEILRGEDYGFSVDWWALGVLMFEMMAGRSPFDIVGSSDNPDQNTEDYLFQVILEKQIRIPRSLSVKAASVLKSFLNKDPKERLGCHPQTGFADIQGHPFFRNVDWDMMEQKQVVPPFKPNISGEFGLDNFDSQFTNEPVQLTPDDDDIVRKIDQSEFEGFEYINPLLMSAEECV
# [3] = target: T1, Protein kinase C iota type (Homo sapiens); conditions: at 1 µM
# [4] = target: Protein kinase C theta type (Homo sapiens) (UniProt Q04759); conditions: at 0.1 µM
# Protein kinase C theta type (Homo sapiens), sequence (Q04759 whole entry, looked up): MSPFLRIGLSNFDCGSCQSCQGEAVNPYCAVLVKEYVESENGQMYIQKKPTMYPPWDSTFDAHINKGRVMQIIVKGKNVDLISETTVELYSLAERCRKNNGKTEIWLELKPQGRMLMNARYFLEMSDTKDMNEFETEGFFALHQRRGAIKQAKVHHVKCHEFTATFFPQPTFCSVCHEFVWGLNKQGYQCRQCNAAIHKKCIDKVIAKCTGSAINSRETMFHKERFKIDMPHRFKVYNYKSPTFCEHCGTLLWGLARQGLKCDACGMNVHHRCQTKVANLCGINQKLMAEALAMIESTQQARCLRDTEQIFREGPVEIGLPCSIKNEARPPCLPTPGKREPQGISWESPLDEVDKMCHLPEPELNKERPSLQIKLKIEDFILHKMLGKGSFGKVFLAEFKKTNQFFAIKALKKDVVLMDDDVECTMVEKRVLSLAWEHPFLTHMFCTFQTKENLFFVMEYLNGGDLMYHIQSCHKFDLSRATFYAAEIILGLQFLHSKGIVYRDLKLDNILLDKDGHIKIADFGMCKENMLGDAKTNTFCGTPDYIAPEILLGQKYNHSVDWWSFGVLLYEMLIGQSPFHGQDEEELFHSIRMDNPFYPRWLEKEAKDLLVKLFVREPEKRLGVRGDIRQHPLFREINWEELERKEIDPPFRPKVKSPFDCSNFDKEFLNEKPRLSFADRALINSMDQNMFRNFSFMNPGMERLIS
# [5] = target: Protein kinase C theta type (Homo sapiens) (UniProt Q04759); conditions: at 1 µM
# [6] = target: Protein kinase C beta type (Homo sapiens) (UniProt P05771); conditions: at 0.1 µM
# Protein kinase C beta type (Homo sapiens), sequence (P05771 2-671 limits assumed): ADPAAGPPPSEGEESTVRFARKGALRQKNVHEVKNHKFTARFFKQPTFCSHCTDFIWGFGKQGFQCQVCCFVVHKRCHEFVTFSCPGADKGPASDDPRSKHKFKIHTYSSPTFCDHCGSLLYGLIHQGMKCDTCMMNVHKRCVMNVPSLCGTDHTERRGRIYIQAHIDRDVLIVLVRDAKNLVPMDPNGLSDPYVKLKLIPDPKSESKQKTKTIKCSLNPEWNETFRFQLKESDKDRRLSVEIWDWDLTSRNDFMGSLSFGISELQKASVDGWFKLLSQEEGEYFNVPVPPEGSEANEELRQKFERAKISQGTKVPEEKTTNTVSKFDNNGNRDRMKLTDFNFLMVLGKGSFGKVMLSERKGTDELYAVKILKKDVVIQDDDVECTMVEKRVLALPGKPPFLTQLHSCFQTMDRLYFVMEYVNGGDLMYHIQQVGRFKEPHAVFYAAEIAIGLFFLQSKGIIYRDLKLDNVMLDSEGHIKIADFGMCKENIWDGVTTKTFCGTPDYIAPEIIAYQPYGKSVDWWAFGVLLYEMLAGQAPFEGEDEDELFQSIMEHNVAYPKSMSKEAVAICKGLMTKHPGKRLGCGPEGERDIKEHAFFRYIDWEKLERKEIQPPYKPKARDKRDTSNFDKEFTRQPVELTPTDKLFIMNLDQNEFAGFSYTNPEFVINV
# [7] = target: Protein kinase C beta type (Homo sapiens) (UniProt P05771); conditions: at 1 µM
# [8] = target: T2, Serine/threonine-protein kinase D1 (Homo sapiens) (UniProt Q15139); conditions: at 0.1 µM
# T2 sequence (whole entry): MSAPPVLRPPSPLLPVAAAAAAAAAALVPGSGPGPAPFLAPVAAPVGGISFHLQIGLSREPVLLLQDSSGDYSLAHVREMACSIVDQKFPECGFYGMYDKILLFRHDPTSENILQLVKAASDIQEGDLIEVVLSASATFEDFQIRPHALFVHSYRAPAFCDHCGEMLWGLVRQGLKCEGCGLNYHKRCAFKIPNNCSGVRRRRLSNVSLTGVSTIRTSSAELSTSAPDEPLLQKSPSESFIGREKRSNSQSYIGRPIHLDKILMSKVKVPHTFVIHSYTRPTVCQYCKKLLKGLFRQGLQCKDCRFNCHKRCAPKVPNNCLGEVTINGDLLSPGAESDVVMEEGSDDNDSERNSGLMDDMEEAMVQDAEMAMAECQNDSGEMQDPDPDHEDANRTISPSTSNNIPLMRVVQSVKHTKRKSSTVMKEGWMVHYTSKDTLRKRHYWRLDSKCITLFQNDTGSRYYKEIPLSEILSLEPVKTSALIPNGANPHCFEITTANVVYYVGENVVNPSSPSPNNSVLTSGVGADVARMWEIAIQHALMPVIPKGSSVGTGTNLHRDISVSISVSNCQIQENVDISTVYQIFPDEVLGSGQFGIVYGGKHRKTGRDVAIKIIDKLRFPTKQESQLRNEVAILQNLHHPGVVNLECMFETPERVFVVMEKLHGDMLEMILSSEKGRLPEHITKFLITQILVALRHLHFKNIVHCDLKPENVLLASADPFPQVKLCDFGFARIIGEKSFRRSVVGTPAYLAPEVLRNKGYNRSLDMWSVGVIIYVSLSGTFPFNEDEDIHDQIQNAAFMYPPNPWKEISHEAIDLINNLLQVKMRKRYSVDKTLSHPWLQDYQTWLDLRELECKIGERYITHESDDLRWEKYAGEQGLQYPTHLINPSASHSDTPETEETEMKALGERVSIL
# [9] = target: T2, Serine/threonine-protein kinase D1 (Homo sapiens); conditions: at 1 µM
# [10] = target: T3, Serine/threonine-protein kinase D2 (Homo sapiens) (UniProt Q9BZL6); conditions: at 0.1 µM
# T3 sequence (whole entry): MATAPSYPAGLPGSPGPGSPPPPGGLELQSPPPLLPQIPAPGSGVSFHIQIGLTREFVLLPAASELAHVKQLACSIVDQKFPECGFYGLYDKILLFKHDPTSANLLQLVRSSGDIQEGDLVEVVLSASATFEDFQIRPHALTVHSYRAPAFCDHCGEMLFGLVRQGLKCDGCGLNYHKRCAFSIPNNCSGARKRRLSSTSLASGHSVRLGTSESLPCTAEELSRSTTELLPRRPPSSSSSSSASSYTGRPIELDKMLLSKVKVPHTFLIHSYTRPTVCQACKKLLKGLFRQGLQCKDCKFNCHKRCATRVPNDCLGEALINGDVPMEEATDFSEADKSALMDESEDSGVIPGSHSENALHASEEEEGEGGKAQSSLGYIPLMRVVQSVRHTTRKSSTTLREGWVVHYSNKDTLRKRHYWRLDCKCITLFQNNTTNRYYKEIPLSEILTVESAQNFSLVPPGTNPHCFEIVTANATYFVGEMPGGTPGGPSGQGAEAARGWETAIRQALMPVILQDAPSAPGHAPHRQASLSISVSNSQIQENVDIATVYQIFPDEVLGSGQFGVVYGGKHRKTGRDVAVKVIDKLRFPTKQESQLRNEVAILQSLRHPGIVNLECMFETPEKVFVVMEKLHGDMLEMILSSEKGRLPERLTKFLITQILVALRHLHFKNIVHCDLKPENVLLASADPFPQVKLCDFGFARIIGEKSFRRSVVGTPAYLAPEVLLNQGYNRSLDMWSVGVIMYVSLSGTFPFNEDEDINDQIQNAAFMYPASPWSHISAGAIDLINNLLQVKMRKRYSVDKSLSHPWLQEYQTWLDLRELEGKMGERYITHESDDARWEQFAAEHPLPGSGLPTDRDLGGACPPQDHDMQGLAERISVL
# [11] = target: T3, Serine/threonine-protein kinase D2 (Homo sapiens); conditions: at 1 µM
# [12] = target: T4, Serine/threonine-protein kinase D3 (Homo sapiens) (UniProt O94806); conditions: at 0.1 µM
# T4 sequence (whole entry): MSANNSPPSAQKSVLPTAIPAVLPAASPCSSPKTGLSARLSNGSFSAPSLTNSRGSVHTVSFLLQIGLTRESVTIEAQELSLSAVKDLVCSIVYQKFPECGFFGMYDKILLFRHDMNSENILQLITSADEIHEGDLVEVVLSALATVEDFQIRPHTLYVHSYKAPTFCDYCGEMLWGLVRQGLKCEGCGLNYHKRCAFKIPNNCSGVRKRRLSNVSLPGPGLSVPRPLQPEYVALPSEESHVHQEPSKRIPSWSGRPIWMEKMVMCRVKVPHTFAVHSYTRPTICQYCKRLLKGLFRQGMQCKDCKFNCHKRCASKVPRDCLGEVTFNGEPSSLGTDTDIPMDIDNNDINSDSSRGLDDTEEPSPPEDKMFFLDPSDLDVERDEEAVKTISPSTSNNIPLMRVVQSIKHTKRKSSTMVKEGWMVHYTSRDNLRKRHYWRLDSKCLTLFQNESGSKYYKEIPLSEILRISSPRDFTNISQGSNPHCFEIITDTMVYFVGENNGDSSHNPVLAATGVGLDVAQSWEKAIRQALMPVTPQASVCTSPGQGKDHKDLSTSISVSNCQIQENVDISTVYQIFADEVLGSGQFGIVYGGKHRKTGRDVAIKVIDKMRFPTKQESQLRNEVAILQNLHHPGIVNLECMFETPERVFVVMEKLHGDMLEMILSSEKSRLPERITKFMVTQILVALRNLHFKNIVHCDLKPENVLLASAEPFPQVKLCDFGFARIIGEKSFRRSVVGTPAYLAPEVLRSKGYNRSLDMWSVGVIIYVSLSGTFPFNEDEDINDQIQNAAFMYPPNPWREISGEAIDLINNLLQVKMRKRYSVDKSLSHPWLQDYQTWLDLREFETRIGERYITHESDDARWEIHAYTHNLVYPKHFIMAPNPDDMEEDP
# [13] = target: T4, Serine/threonine-protein kinase D3 (Homo sapiens); conditions: at 1 µM
# [14] = target: T5, cGMP-dependent protein kinase 1 (Homo sapiens) (UniProt Q13976); conditions: at 0.1 µM
# T5 sequence (whole entry): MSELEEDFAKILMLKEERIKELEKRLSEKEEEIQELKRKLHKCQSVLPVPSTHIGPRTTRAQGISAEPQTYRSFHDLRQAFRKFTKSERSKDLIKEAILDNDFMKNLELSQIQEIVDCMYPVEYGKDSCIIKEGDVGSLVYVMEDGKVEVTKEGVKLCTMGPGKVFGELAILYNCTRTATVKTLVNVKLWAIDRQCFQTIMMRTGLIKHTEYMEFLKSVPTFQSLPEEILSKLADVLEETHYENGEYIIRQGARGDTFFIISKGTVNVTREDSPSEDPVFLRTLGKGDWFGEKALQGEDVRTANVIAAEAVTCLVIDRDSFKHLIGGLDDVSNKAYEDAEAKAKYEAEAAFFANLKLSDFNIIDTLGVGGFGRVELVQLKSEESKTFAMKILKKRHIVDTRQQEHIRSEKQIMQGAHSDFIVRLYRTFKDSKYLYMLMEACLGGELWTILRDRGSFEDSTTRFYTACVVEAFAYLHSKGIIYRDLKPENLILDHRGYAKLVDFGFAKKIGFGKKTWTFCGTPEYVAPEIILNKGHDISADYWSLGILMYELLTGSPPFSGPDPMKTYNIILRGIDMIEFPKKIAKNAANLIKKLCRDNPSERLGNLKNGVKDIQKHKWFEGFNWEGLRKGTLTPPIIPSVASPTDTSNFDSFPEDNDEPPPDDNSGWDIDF
# [15] = target: T5, cGMP-dependent protein kinase 1 (Homo sapiens); conditions: at 1 µM
# [16] = target: T6, cGMP-dependent protein kinase 2 (Homo sapiens) (UniProt Q13237); conditions: at 0.1 µM
# T6 sequence (whole entry): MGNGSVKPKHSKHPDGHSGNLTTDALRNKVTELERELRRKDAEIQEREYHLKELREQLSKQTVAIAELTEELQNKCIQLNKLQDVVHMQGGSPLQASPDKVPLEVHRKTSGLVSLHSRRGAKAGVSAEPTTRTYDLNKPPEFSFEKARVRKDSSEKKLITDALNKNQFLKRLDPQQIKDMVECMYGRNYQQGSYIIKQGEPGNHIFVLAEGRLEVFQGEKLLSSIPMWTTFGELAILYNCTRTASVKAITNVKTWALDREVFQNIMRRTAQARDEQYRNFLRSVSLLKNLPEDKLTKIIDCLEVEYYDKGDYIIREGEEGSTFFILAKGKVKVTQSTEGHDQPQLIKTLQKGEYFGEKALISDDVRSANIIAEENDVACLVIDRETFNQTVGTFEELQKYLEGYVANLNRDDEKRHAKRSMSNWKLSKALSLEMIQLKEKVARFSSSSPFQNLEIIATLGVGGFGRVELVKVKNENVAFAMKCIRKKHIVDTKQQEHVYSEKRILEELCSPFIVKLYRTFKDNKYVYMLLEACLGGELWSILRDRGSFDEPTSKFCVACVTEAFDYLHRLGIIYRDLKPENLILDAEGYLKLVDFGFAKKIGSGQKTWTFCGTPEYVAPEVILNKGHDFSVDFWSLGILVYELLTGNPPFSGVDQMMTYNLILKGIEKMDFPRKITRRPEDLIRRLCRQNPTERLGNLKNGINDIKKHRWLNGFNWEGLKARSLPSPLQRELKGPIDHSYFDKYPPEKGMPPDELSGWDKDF
# [17] = target: T6, cGMP-dependent protein kinase 2 (Homo sapiens); conditions: at 1 µM
# [18] = target: T7, cAMP-dependent protein kinase catalytic subunit PRKX (Homo sapiens) (UniProt P51817); conditions: at 0.1 µM
# T7 sequence (whole entry): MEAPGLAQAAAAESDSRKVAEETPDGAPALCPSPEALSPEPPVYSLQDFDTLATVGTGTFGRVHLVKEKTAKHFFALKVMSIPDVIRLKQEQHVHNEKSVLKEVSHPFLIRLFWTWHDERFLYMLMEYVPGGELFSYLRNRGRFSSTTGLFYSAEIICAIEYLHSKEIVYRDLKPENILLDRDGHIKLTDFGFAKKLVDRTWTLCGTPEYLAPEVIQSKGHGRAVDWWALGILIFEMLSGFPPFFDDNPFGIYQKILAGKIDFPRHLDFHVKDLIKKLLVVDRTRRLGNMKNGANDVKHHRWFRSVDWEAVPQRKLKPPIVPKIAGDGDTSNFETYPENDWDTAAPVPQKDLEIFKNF
# [19] = target: T7, cAMP-dependent protein kinase catalytic subunit PRKX (Homo sapiens); conditions: at 1 µM
# [20] = target: Rho-associated protein kinase 1 (Homo sapiens) (UniProt Q13464); conditions: at 0.1 µM;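 further: values are mean percent inhibition of ROCK1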
# Rho-associated protein kinase 1 (Homo sapiens), sequence (Q13464 2-1354 limits assumed): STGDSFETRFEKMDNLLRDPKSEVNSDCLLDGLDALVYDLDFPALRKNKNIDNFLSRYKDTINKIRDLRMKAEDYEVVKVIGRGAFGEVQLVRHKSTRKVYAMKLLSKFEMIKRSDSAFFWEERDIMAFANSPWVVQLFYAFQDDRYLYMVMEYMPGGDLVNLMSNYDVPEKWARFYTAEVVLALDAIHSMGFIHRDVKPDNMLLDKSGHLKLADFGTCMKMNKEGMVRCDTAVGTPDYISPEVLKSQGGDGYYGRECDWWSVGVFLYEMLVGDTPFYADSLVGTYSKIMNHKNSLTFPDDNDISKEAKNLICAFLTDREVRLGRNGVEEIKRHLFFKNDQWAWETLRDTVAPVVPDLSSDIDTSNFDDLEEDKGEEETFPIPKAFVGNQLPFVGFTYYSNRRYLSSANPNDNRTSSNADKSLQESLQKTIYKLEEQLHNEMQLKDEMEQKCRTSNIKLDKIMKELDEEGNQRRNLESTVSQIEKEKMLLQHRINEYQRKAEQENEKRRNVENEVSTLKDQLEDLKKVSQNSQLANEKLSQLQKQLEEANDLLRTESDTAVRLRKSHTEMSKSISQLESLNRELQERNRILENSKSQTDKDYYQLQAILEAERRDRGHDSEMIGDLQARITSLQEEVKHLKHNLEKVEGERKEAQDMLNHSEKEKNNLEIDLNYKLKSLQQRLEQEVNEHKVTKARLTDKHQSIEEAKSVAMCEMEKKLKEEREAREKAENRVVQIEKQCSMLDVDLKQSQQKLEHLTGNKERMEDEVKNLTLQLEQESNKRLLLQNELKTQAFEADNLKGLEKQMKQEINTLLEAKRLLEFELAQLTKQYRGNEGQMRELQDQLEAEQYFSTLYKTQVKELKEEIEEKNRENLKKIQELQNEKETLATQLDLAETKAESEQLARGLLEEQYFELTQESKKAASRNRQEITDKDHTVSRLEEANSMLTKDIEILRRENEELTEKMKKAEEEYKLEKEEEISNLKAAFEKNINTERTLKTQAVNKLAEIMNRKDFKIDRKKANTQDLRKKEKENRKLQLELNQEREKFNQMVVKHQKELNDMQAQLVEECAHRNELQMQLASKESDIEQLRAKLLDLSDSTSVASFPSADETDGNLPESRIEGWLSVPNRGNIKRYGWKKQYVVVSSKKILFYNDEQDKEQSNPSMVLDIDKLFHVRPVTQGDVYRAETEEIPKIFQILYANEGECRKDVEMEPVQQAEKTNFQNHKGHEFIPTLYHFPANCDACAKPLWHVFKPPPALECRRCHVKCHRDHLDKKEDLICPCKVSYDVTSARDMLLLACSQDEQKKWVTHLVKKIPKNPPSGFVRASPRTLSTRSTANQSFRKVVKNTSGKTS
SMILES,inhibition [1] [%],inhibition [2] [%],inhibition [3] [%],inhibition [4] [%],inhibition [5] [%],inhibition [6] [%],inhibition [7] [%],inhibition [8] [%],inhibition [9] [%],inhibition [10] [%],inhibition [11] [%],inhibition [12] [%],inhibition [13] [%],inhibition [14] [%],inhibition [15] [%],inhibition [16] [%],inhibition [17] [%],inhibition [18] [%],inhibition [19] [%],inhibition [20] [%]
COC(=O)c1ccc2c(c1)C(=Cc1cc(Br)c(O)c(Br)c1)C(=O)N2,0.79,1.17,0.96,1.25,1.86,1.12,1.9,5.07,7.26,4.47,3.79,4.47,5.87,2.45,5.8,1.59,6.29,1.47,1.86,2.01
Cc1ccc(Nc2ccnc(Nc3cccc(C(N)=O)c3)n2)cc1O,16.4,1.56,-0.31,0.93,2.94,1.81,8.28,-0.94,12.1,-0.15,10.1,-0.05,9.43,1.11,3.77,2.93,7.68,1.82,2.66,0.56
